Reference: PubChem BioAssay AID1345085 (National Center for Advancing Translational Sciences (NCATS), 2018)
Records with an inconclusive call do not appear. Calls of active or inactive are those of the source. The call rests on the fitted dose curve; in most records, active means well fitted cell-killing curve with a large enough effect; inconclusive means small, poorly fitted or top-dose-only effect, or effect the other way; inactive means no such curve, though single readings can be large or run the other way.
Further: nearly all actives have a fitted effect of over 55% in size.
Potency means the concentration at half of the fitted maximal effect.

What follows are molecules tested on CASKI (assay: Confirmatory qHTS for gynecologic anti-cancer compounds from libraries of approved drugs and bioactive compounds). Conditions: gynecologic cancer cell panel viability, ATPlite luminescence, 48 h; series mostly up to 57.6 µM.
Summary of the method: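 Seeding 1,000 cells per well preceded overnight (16 h) attachment, after which 48 h drug treatment across 57.5 uM–0.977 nM (11 points) was applied. Remaining cellular ATP, detected by ATPlite luminescence, defined IC50.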
With `Cc1cnc(Nc2cccc(CN3CCOCC3)c2)nc1Nc1cccc(S(=O)(=O)NC(C)(C)C)c1` the Potency was 15.3 µM (active).
In the case of `c1nc2nc(Nc3ccc(N4CCOCC4)cc3)nc(NC3CCCCC3)c2[nH]1`, the Potency is reported as 7.49 µM (active).
`COc1cc(N2CCC(N3CCN(C)CC3)CC2)ccc1Nc1ncc(Cl)c(Nc2ccccc2S(=O)(=O)C(C)C)n1` was tested, and the Potency was 12.2 µM (active).
With `CN[C@@H](C)C(=O)N[C@H]1CN(C(=O)CC(C)C)CC[C@H]2CC[C@@H](C(=O)NC(c3ccccc3)c3ccccc3)N2C1=O` the Potency was “inactive”.
For `Nc1ccc(-c2ccc3ncc4ccc(=O)n(-c5cccc(C(F)(F)F)c5)c4c3c2)cn1`, the Potency was 1.93 µM (active).
For `CN(c1nccc(=O)[nH]1)C1CCN(c2nc3ccccc3n2Cc2ccc(F)cc2)CC1`, the Potency was “inactive”.
With `OC[C@H]1O[C@@H](n2cnc3c(=S)nc[nH]c32)[C@H](O)[C@@H]1O` the Potency was 4.85 µM (active).
`Cc1ccc(C(=O)Nc2ccc(Oc3cc4cnn(C)c4cc3-c3cn[nH]c3)c(F)c2)c(=O)n1-c1ccc(F)cc1` was tested, and the Potency was “inactive”.
`Cc1ccc(C(=O)N(CCCN)C(c2oc3cc(Cl)ccc3c(=O)c2Cc2ccccc2)C(C)C)cc1` (configuration not stated) was tested, and the Potency was 27.3 µM (active).
For `S=c1nc[nH]c2nc[nH]c12`, the Potency was 4.85 µM (active).
With `CN1C2CCC1CC(OC(=O)[C@H](CO)c1ccccc1)C2` (some centres not stated) the Potency was “inactive”.
With `COc1cc(N2CCC(N(C)C)CC2)ccc1Nc1ncc(Cl)c(Nc2ccccc2P(C)(C)=O)n1` the Potency was 7.69 µM (active).
With `Nc1nccc(Oc2ccc(NC(=O)c3c[nH]cc(-c4ccc(F)cc4)c3=O)cc2F)c1Cl` the Potency was 12.2 µM (active).
For `Cc1ccc(C(=O)N(CCCN)C(c2nc3cc(Cl)ccc3c(=O)n2Cc2ccccc2)C(C)C)cc1` (configuration not stated), the Potency was 27.3 µM (active).
With `Cc1c(NC(=O)OCC2COCCN2)cn2ncnc(Nc3ccc4c(cnn4Cc4cccc(F)c4)c3)c12` (configuration not stated) the Potency was 19.3 µM (active).
With `C[C@@H](Oc1cc(-c2cnn(C3CCNCC3)c2)cnc1N)c1c(Cl)ccc(F)c1Cl` the Potency was 24.3 µM (active).
For `Oc1cn2c(n1)Nc1ccc(Cl)c(Cl)c1C2`, the Potency was “inactive”.
In the case of `COC(=O)c1ccc2c(C(=Nc3ccc(N(C)C(=O)CN4CCN(C)CC4)cc3)c3ccccc3)c(O)[nH]c2c1`, the Potency is reported as “inactive”.
With `COc1cc(Nc2ncc(F)c(Nc3ccc4c(n3)N(COP(=O)(O)O)C(=O)C(C)(C)O4)n2)cc(OC)c1OC` the Potency was 5.44 µM (active).
In the case of `Cc1cnc(Nc2ccc(CN3CCOCC3)cc2)nc1Nc1cccc(S(=O)(=O)NC(C)(C)C)c1`, the Potency is reported as 4.85 µM (active).
In the case of `NS(=O)(=O)c1ccc(Nc2nc(OCC3CCCCC3)c3[nH]cnc3n2)cc1`, the Potency is reported as “inactive”.
For `CCN1C[C@H](C)n2c(c(O)c3c(=O)n(Cc4ccc(F)c(Cl)c4)nc(C(=O)NC)c32)C1=O`, the Potency was “inactive”.
For `CCc1cccc(CC)c1NC(=O)N1Cc2[nH]nc(NC(=O)c3ccc(N4CCN(C)CC4)cc3)c2C1`, the Potency was 19.3 µM (active).
`CNC(=O)c1nn(C)c2c1C(C)(C)Cc1cnc(Nc3ccc(N4CCN(C)CC4)cc3)nc1-2` was tested, and the Potency was 10.9 µM (active).
With `CCN(CC)CCOc1ccc(/C(=C(\Cl)c2ccccc2)c2ccccc2)cc1` the Potency was 112 µM (active).
With `CCCC(Nc1nc(-c2ccc(NC(=O)NCC)c(OC)c2)ncc1C)c1cccnc1` (configuration not stated) the Potency was “inactive”.
In the case of `OCc1ccc(-c2ccc(-c3ccc(CO)s3)o2)s1`, the Potency is reported as “inactive”.
For `CC(C)(C)C(=O)OCOP(=O)(COCCn1cnc2c(N)ncnc21)OCOC(=O)C(C)(C)C`, the Potency was “inactive”.
With `Cc1cc(C(C)Nc2ccccc2C(=O)O)c2nc(N3CCOCC3)cc(=O)n2c1` (configuration not stated) the Potency was 6.85 µM (active).
In the case of `COc1ccc(-c2ccc3c(N4CCOCC4C)nc(N4CCOCC4C)nc3n2)cc1CO` (configuration not stated), the Potency is reported as “inactive”.
For `CCS(=O)(=O)c1cccc(-c2cc(C(=O)NC3CCN(C)CC3)c(C)c3[nH]c4ncc(C)cc4c23)c1`, the Potency was 4.76 µM (active).
In the case of `CN1CCN(Cc2ccc(NC(=O)Nc3ccc(Oc4cc(NC(=O)C5CC5)ncn4)cc3)cc2C(F)(F)F)CC1`, the Potency is reported as 0.611 µM (active).
